A selection: hits, their analogues and other compounds. The true share with any hit is near 1.2%.
NPR1 activator – GC-A (human) enzyme activation. P16066. HEK293 GC-A cells, cGMP TR-FRET, EC30 ANP; 0% at EC30 ANP, 100% saturating ANP. activation, % at 10 µM. 370,000 compounds, 0.14% hits; in the data active means activation above about 40%
TLR4-MyD88 BLA – TLR4-MyD88 interaction inhibition in cells; HeLa CL3-4 TLR4/MyD88 BLA complementation, FRET ratio; inhibition, % at 8.4 µM; 200,000 compounds, 0.18% hits; AID 861; in the data active means inhibition above about 25%
NOD2 RIPK2 PPI – NOD2-RIPK2 protein interaction inhibition | CHO BLA complementation NOD2-RIPK2, CCF4 ratio | inhibition, % at 4.98 µM | 360,000 compounds, 0.38% hits | AID 624267; in the data active means inhibition above about 21%
Neddyl block – cullin neddylation inhibition | P61081+Q13564 | TR-FRET cullin neddylation, biochemical | inhibition, % at 25 µM | 360,000 compounds, 0.58% hits; in the data active means inhibition above about 36%
NPR2 activator – GC-B (human) receptor activation. P20594. HEK293-GC-B cells, CNP EC30, cGMP TR-FRET; 0% at EC30 CNP, 100% saturating CNP. activation, % at 10 µM. 370,000 compounds, 0.11% hits;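 active means activation at 10 µM reaching about 35% in either raw or pattern-adjusted values, limit read from the data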
Target sequence (P20594 whole entry, looked up): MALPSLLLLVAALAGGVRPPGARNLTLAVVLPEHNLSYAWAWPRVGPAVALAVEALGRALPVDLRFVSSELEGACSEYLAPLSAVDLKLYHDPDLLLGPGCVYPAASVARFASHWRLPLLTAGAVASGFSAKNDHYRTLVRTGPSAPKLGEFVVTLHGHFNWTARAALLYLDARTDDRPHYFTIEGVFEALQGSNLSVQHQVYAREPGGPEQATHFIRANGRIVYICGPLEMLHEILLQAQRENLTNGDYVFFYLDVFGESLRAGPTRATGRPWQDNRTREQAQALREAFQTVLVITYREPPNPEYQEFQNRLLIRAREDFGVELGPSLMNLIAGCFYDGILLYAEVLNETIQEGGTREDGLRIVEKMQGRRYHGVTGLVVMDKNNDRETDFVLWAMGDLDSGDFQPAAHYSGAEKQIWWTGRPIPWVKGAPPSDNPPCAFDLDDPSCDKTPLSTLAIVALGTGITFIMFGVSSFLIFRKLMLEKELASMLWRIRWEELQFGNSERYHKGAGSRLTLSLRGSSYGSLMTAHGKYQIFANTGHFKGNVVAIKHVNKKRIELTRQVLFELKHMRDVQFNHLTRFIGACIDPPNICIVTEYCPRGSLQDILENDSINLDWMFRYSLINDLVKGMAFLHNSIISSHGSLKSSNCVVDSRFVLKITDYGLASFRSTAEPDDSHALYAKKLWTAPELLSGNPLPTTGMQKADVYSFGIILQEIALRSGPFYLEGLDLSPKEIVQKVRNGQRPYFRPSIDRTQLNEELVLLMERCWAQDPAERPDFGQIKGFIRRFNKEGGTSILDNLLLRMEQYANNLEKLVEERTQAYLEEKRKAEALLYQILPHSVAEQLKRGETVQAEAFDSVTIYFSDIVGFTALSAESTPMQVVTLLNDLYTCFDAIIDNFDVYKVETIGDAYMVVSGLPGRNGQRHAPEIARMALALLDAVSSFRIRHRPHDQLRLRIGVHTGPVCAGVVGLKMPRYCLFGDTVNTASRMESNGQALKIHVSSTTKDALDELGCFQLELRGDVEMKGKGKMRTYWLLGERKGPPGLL
TLR9-MyD88 block – blocks human TLR9 binding to MyD88; inhibition, % at 4.98 µM; 340,000 compounds, 0.21% hits; CHO BLA complementation TLR9-MyD88, CCF4 FRET ratio; Q9NR96+Q99836;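 active means inhibition above the mean over all tested compounds plus 3 SD, cut at about 21% in these data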
Large screens that a line does not name were inactive.

COC(=O)c1ccc(COc2ccc(C)c(C)c2)o1	none (no result: TLR4-MyD88 BLA)
Cc1ccc(/C=C/C(=O)OCC(=O)Nc2ccccc2Sc2ccccc2)cc1	none
CCOc1ccc(S(=O)(=O)NC(C)(C)C)cc1-c1nc2c(C(C)(C)C)nn(C)c2c(=O)[nH]1	NPR1 activator 56.8, NPR2 activator 60.5
CC(C)c1ccc(C2/C(=C(/O)c3ccc(F)cc3)C(=O)C(=O)N2CCCN2CCOCC2)cc1 (configuration not stated)	none (no result: TLR4-MyD88 BLA)
Cn1c(=O)c2c(nc(NCC3CCCO3)n2Cc2cccc(Br)c2)n(C)c1=O (configuration not stated)	NPR2 activator 37.7
COc1ccc(OC)c(-c2cc(C(=O)N/N=C/c3cc(OC)c(OC)cc3OC)c3ccccc3n2)c1	none (not shown: TLR4-MyD88 BLA, Neddyl block)
CCOC(=O)/C(=C\c1ccccc1)C(=O)c1cc(C(C)=O)c(Nc2ccccc2)s1	none
C=CCn1c(C)cc(C(=O)Cn2ncc(Cl)c(Cl)c2=O)c1C	NPR2 activator 48.9
COC(=O)[C@]12C[C@H](CC(=O)NCCC(C)C)C(=O)N(Cc3ccco3)C1=C[C@H](COCc1ccccc1)O[C@@H]2C	none (no result: TLR4-MyD88 BLA, NOD2 RIPK2 PPI, Neddyl block, TLR9-MyD88 block)
Cc1ccc(Nc2cc(C)nn2-c2nc(C)cc(C)n2)cc1	none
N#CC1(C#N)COC23CCCCC2C1(C#N)C(=N)O3 (configuration not stated)	Neddyl block 42.5
O=C(CN1CCCC1c1ccc2c(c1)OCCO2)NC(=O)Nc1ccccc1F (configuration not stated)	none (no result: TLR4-MyD88 BLA)
N#CC12COC3(CCCCC3C1(C#N)C#N)OC2=N (configuration not stated)	Neddyl block 45.4 (no result: TLR4-MyD88 BLA)
COc1ccc(S(=O)(=O)Nc2ccccc2C(=O)NCc2cccnc2)cc1C	Neddyl block 40.4 (not shown: TLR4-MyD88 BLA)
COc1ccc(Nc2c(-c3ccc(C)cc3)nc3cnccn23)cc1	NPR1 activator 46.1, NPR2 activator 47.9
CC(C)CNc1nnnc2c1sc1nc(N3CCOCC3)c3c(c12)CC(C)(C)SC3	NPR1 activator 51.8, NPR2 activator 40.0
CCCN(CC(=O)Nc1ccccc1OC)C(=O)CN1C(=O)NC(C)(C)C1=O	none (no result: TLR4-MyD88 BLA)
Oc1ccc(Br)cc1C=Nc1ccc2c3c(cccc13)CC2	Neddyl block 43
COc1ccccc1CC(=O)Nc1ccc(O)cc1C(=O)O	Neddyl block 40
Cc1cccc(Nc2nc3c(c(=O)n(C)c(=O)n3C)n2Cc2ccccc2)c1	NPR1 activator 53.4, NPR2 activator 47.2
COc1ccc(OC)c(-n2c(SCC(=O)Nc3cccc(S(N)(=O)=O)c3)nc3ccccc3c2=O)c1	NPR2 activator 37.0 (no result: TLR4-MyD88 BLA)
CCNC(=O)C1CCCN(C(=O)c2ccc(C)c(F)c2)CC1 (configuration not stated)	none (no result: TLR4-MyD88 BLA, TLR9-MyD88 block)
Cc1ccc(-c2nc3cnccn3c2Nc2ccc3c(c2)OCO3)cc1	NPR1 activator 50.8, NPR2 activator 50.1
N=c1c(C(=O)NCc2ccco2)cc2c(=O)n3ccccc3nc2n1Cc1ccccc1	none (not shown: Neddyl block)
C=CCn1c(=O)c2c(C)c(C)sc2n2c(Nc3ccc(OC)cc3)nnc12	NPR2 activator 38.5
CC1CCN(c2nc(Cl)nc(Nc3ccc([N+](=O)[O-])cc3)n2)CC1	NPR1 activator 67.2
c1ccc(N2CCN(c3nc(NCc4ccco4)c4ccccc4n3)CC2)cc1	none
CCOC(=O)N1CCN(CC(O)c2ccc3cc[nH]c3c2)CC1 (configuration not stated)	none
N#Cc1ccc(C(=O)N2CCCCC2c2cc(C(=O)Nc3ccc4c(c3)OCO4)no2)cc1 (configuration not stated)	none (no result: TLR4-MyD88 BLA, TLR9-MyD88 block)
COc1ccc(OC)c(-c2cc(C(=O)N/N=C/c3ccc(F)cc3)c3ccccc3n2)c1	Neddyl block 39 (not shown: TLR4-MyD88 BLA, TLR9-MyD88 block)
O=C(CCN1C(=O)C2CC=CCC2C1=O)OCC(=O)c1ccc(F)cc1 (configuration not stated)	none (no result: TLR4-MyD88 BLA)
CCOC(=O)c1sc(-c2cccc(C(F)(F)F)c2)nc1O	none (no result: TLR4-MyD88 BLA)
COC(=O)C(C#N)c1nc2ccccc2nc1N1CCCC1 (configuration not stated)	none
O=C(CSc1nnc2ccc(-c3cccnc3)nn12)Nc1cccc(F)c1	none (no result: TLR4-MyD88 BLA)
O=C(NCC(c1ccccc1)c1ccccc1)[C@H](Cc1c[nH]c2ccccc12)NC1(C(=O)NC2CCCCC2)CCC1	none (no result: TLR4-MyD88 BLA, NOD2 RIPK2 PPI, Neddyl block, TLR9-MyD88 block)
COc1cccc(/C=N/n2nnnc2N)c1OCc1ccccc1Cl	Neddyl block 41
COC(=O)c1c(-c2ccc(OC)cc2)sc2cc3c(cc12)OCO3	none (no result: TLR4-MyD88 BLA)
COc1cc2c(cc1OC)-c1cc(Nc3ccc(F)cc3)nc(=O)n1CC2	none (no result: TLR4-MyD88 BLA)
COc1ccccc1/C=N/NC(=O)c1ccccc1NS(=O)(=O)c1ccc(C)cc1	Neddyl block 51.5
C[C@H](O)Cc1cn(-c2cc3cc(C#Cc4ccsc4)ccc3oc2=O)nn1	NPR1 activator 46.8 (no result: TLR4-MyD88 BLA)
COc1cc(OC)c(OC)cc1/C=C1\CC(C)C/C(=C\c2cc(OC)c(OC)cc2OC)C1=O (configuration not stated)	NPR1 activator 49.4 (no result: TLR4-MyD88 BLA)
COc1cc(-c2nc(C(=O)NCC3CCCO3)cc3c2[nH]c2ccccc23)cc(OC)c1OC (configuration not stated)	NPR1 activator 53.5, Neddyl block 44.3, NPR2 activator 58.5 (no result: TLR4-MyD88 BLA)
CCCNc1nc2c(c(=O)n(C)c(=O)n2C)n1Cc1ccc(F)cc1	NPR2 activator 40.6
O=C(O)CCC(=O)N1N=C(c2cccs2)CC1c1cn(-c2ccccc2)nc1-c1ccccc1 (configuration not stated)	Neddyl block 40
CC(=O)c1ccc(OC2(C)CCN(CCOc3ccc(C)cc3)C2)cc1 (configuration not stated)	none (no result: TLR4-MyD88 BLA, TLR9-MyD88 block)
CCSC1=N/C(=C\c2ccccc2)C(=O)N1c1ccc(OC)cc1	none (not shown: Neddyl block)
CC(C)(C)C(=O)Cn1ncc(Cl)c(Cl)c1=O	NPR1 activator 42.2
Cc1cc(NC(=O)CSc2ccc3nnc(-c4ccccn4)n3n2)no1	Neddyl block 41
Cc1nc2cc(-c3ccsc3-n3c(C)ccc3C)[nH]n2c(=O)c1Cl	none
COc1cc(CNc2ccc3[nH]c(=O)[nH]c3c2)ccc1OCc1ccccc1F	NPR2 activator 43.0 (no result: TLR4-MyD88 BLA)
CCOC(=O)[C@@]12CCCC3=C1N(CCC3)C(=O)[C@H]2CC(=O)N1CCN(C(=O)C2CC2)CC1	none (no result: TLR4-MyD88 BLA, NOD2 RIPK2 PPI, Neddyl block, TLR9-MyD88 block)
Cc1cc2nc3ccc(N(C)C)cc3nc2cc1N	Neddyl block 78.9 (no result: TLR4-MyD88 BLA)
Oc1cc(-c2ccc(N3CCCCC3)nc2)cc2cccnc12	NOD2 RIPK2 PPI 22.3 (not shown: NPR1 activator, TLR4-MyD88 BLA, Neddyl block, NPR2 activator)
